Data published in the supplement of paper PMC6555819.

What follows are sequences tested on PPARa:RXRa (NR concentration 270 nM, RXRa partner concentration 90 nM) (assay: PBM binding z-score (relative to random genomic background probes); higher = stronger binding; sequences stand for … in GC…GCGATTGACAGCGTAGAATGAAGG).
Outline: (§1)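 Regression normalization was applied to scanned fluorescence from custom Agilent 4×180K protein-binding microarrays. Before scanning, arrays were incubated 1 h with ligand-free nuclear receptor dimers, and binding was detected with antibodies against each partner (one per run). Binding z-scores use the random background probes as reference.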
For CCAGACAGGTGAGAAGGGAACTCAGCCTCGATTA, the PBM binding z-score was -0.0624.
ACTCGGAGGACAAAGGTCTGAGCTACGCCAGTGA showed a PBM binding z-score of 0.582.
ACCTCTAGGTAACCAAGTTCAGTGAATGCCGAAC gave a PBM binding z-score of 0.625.
With AATACAGGGTCATCGTAGGCCGGAGTACGCACAG the PBM binding z-score was 5.62.
CCACCAAGGTGAACAAGGTCGTTGATTACTATTC was tested, and the PBM binding z-score was 2.63.
In the case of CCGAGTAGGTTATGGCGCATTCAGGCAACGGTGA, the PBM binding z-score is reported as 0.62.
Work on ACTTACGGGTCAACGAGGGTATAGCACGCGTATA yielded a PBM binding z-score of 5.61.
Sequence CGTCCAAGGTCAGAGAGGTCAGTCAATGCCGAGT has a PBM binding z-score of 4.81.
Sequence CAAACTAGGTCAAGAGGTTAAAGTCCGCTTCCCG has a PBM binding z-score of 5.3.
Sequence TCTAGCAGGCCAGAGAGTCACTCAAGAGGTACGG has a PBM binding z-score of 0.177.
TCTTTTAGATCAAAGGTTAAGAAAGCCGAAGCCT showed a PBM binding z-score of 4.08.
CAAACTTGGTCAAGGTCAAAGTCGGTTTGTGCCA was tested, and the PBM binding z-score was 4.46.
GCGACTGTGGCATCAGCAGGTTACCATAACTTAA gave a PBM binding z-score of 0.0749.
Work on ATCGAAAGGTCGAGGAGAGTATAGAGAAAGGGAA yielded a PBM binding z-score of 4.24.
With CATACAGGGTCAGCTAGGCCACAGTAGGGACGGC the PBM binding z-score was 4.29.
TCATATAGGAAAATGCTAGGTGAAAGTCCGATCT gave a PBM binding z-score of 0.728.
Sequence CCTCGGAGGACAGAACGTCAGAGCTGTCCGCTTT has a PBM binding z-score of -1.32.
In the case of CCGACTGGGGCATAAGGTTACCATGAGCCAGCCC, the PBM binding z-score is reported as 1.9.
TCTTGTAGATCAAGCAGGTTTAGAAAGCCTGAGT showed a PBM binding z-score of 0.137.
In the case of GGAACGAGGGCAAGTTGATGGCAGAGTTTGATGG, the PBM binding z-score is reported as 1.55.
Sequence CCTCGGAGGACAACAGGTGGTCAGAGCTGCCAGA has a PBM binding z-score of -0.623.
Sequence TCGAGTAGGTTCCCAATGGGGCATTCAGCTTTCT has a PBM binding z-score of -0.101.
Sequence TCGAATAGGTTAGTCGGGGCATTCAGCCAACATA has a PBM binding z-score of 1.29.
Work on TCGAGTAGGTTACCAATGGGGTATTCAGCTTTCT yielded a PBM binding z-score of 0.988.
CAAACTAGTTCAAGGTCAAAGTCGGTTTGTGCCA gave a PBM binding z-score of 5.13.
For CGAACTAGGTCATCCAGGACAGCGAATACATTGA, the PBM binding z-score was 4.82.
With ATACCAAAGTGATCGTGAGGTCGTTGATACTAAC the PBM binding z-score was 0.935.
ACCTCTAGGTAAGACTCAGTTCAGTGAAGAACGC was tested, and the PBM binding z-score was -0.0817.
For TCATATAGGTAAAATGTGAAAGTCGGTGTGGTAA, the PBM binding z-score was 2.27.
Sequence CCGACTGGGGCAGAAAGGTTACCATCCCATCCGG has a PBM binding z-score of 2.03.
TGGAGTAGGTTAGGGGCATTCAGAATGGCGTCGA gave a PBM binding z-score of 1.98.
CCTACTGGGCCAAAGTCATTGATCAGTCAAAGCA was tested, and the PBM binding z-score was 0.687.
In the case of ATTCGGAGGACAAAGGTCAGAGCTACGCCAGTGA, the PBM binding z-score is reported as 4.9.
Sequence ATACCAAGGTGATCGTGAGGTCGTTGAGACTAAC has a PBM binding z-score of 1.55.
For GCTAGCAGGCCAGTTGGGTCACTCAATGACGGGC, the PBM binding z-score was 0.54.
Work on CCTACTGGGCCCAAAAGGTCATTGATGCCGATAA yielded a PBM binding z-score of 4.61.
Sequence AGAACGAGGGCACGATGAGTTGATAGCAGAGTAG has a PBM binding z-score of 2.29.
With TCATATAAGTAATACAGGTGAAAGTCGGCATCTA the PBM binding z-score was 1.79.
ATCGAAATGTCGACGAGGTGAGTATACACCGTTT was tested, and the PBM binding z-score was 0.206.
For TCTCGGAGGACACGAAAGGTCAGAGCTCGACATC, the PBM binding z-score was 3.45.

The sequences below were run on PPARg:RXRa (NR concentration 180 nM, RXRa partner concentration 90 nM) in the same assay as above.
Outline: as §1
In the case of CCAGACAGGTGAGAAGGGAACTCAGCCTCGATTA, the PBM binding z-score is reported as 0.318.
For ACTCGGAGGACAAAGGTCTGAGCTACGCCAGTGA, the PBM binding z-score was 1.95.
ACCTCTAGGTAACCAAGTTCAGTGAATGCCGAAC was tested, and the PBM binding z-score was 0.296.
For AATACAGGGTCATCGTAGGCCGGAGTACGCACAG, the PBM binding z-score was 6.36.
In the case of CCACCAAGGTGAACAAGGTCGTTGATTACTATTC, the PBM binding z-score is reported as 1.21.
Sequence CCGAGTAGGTTATGGCGCATTCAGGCAACGGTGA has a PBM binding z-score of 0.319.
ACTTACGGGTCAACGAGGGTATAGCACGCGTATA was tested, and the PBM binding z-score was 5.35.
Work on CGTCCAAGGTCAGAGAGGTCAGTCAATGCCGAGT yielded a PBM binding z-score of 3.37.
Sequence CAAACTAGGTCAAGAGGTTAAAGTCCGCTTCCCG has a PBM binding z-score of 8.91.
TCTAGCAGGCCAGAGAGTCACTCAAGAGGTACGG showed a PBM binding z-score of 0.656.
TCTTTTAGATCAAAGGTTAAGAAAGCCGAAGCCT gave a PBM binding z-score of 6.36.
For CAAACTTGGTCAAGGTCAAAGTCGGTTTGTGCCA, the PBM binding z-score was 2.73.
GCGACTGTGGCATCAGCAGGTTACCATAACTTAA was tested, and the PBM binding z-score was 0.0982.
ATCGAAAGGTCGAGGAGAGTATAGAGAAAGGGAA was tested, and the PBM binding z-score was 2.57.
With CATACAGGGTCAGCTAGGCCACAGTAGGGACGGC the PBM binding z-score was 3.75.
For TCATATAGGAAAATGCTAGGTGAAAGTCCGATCT, the PBM binding z-score was 0.487.
Sequence CCTCGGAGGACAGAACGTCAGAGCTGTCCGCTTT has a PBM binding z-score of -0.391.
For CCGACTGGGGCATAAGGTTACCATGAGCCAGCCC, the PBM binding z-score was 2.48.
TCTTGTAGATCAAGCAGGTTTAGAAAGCCTGAGT showed a PBM binding z-score of -0.639.
GGAACGAGGGCAAGTTGATGGCAGAGTTTGATGG was tested, and the PBM binding z-score was 0.994.
In the case of CCTCGGAGGACAACAGGTGGTCAGAGCTGCCAGA, the PBM binding z-score is reported as -0.311.
Work on TCGAGTAGGTTCCCAATGGGGCATTCAGCTTTCT yielded a PBM binding z-score of -0.771.
With TCGAATAGGTTAGTCGGGGCATTCAGCCAACATA the PBM binding z-score was 0.133.
Work on TCGAGTAGGTTACCAATGGGGTATTCAGCTTTCT yielded a PBM binding z-score of 0.229.
Work on CAAACTAGTTCAAGGTCAAAGTCGGTTTGTGCCA yielded a PBM binding z-score of 3.27.
With CGAACTAGGTCATCCAGGACAGCGAATACATTGA the PBM binding z-score was 7.57.
ATACCAAAGTGATCGTGAGGTCGTTGATACTAAC was tested, and the PBM binding z-score was 0.235.
With ACCTCTAGGTAAGACTCAGTTCAGTGAAGAACGC the PBM binding z-score was 0.0418.
With TCATATAGGTAAAATGTGAAAGTCGGTGTGGTAA the PBM binding z-score was 3.1.
In the case of CCGACTGGGGCAGAAAGGTTACCATCCCATCCGG, the PBM binding z-score is reported as 1.44.
TGGAGTAGGTTAGGGGCATTCAGAATGGCGTCGA showed a PBM binding z-score of 2.21.
For CCTACTGGGCCAAAGTCATTGATCAGTCAAAGCA, the PBM binding z-score was 1.42.
Sequence ATTCGGAGGACAAAGGTCAGAGCTACGCCAGTGA has a PBM binding z-score of 7.69.
ATACCAAGGTGATCGTGAGGTCGTTGAGACTAAC showed a PBM binding z-score of 0.356.
With GCTAGCAGGCCAGTTGGGTCACTCAATGACGGGC the PBM binding z-score was 0.164.
CCTACTGGGCCCAAAAGGTCATTGATGCCGATAA was tested, and the PBM binding z-score was 1.78.
AGAACGAGGGCACGATGAGTTGATAGCAGAGTAG showed a PBM binding z-score of 2.6.
Work on TCATATAAGTAATACAGGTGAAAGTCGGCATCTA yielded a PBM binding z-score of 1.29.
Sequence ATCGAAATGTCGACGAGGTGAGTATACACCGTTT has a PBM binding z-score of 0.897.
For TCTCGGAGGACACGAAAGGTCAGAGCTCGACATC, the PBM binding z-score was 1.37.
